Rows were chosen to be rich in hits. Some 1.5% of all compounds tested hit in one or more screens of this group.
TPT1 inh: inhibitors of Candida albicans tRNA 2'-phosphotransferase TPT1 | recombinant caTPT1, FP RNA substrate dephosphorylation | inhibition, % at 5 µM | hit rate 0.81% among 300,000 | AID 1962;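 active = inhibition above the mean of all tested compounds plus 3 SD, set per screening campaign, cut at about 24% in these data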;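 note: plate controls were DMSO alone for no effect and ferristatin control at 100 nM for full effect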
IDE cell activ: boosts human insulin-degrading enzyme activity in HEK cells; activation, % at 5.96 µM; hit rate 0.073% among 340,000; P14735; FAbeta-B cleavage, fluorescence polarization; 0% vehicle, 100% cell-free pure enzyme wells;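 active = activation above the mean of all tested compounds plus 3 SD, set per screening campaign, cut at about 17% in these data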
Target sequence (P14735 whole entry, looked up): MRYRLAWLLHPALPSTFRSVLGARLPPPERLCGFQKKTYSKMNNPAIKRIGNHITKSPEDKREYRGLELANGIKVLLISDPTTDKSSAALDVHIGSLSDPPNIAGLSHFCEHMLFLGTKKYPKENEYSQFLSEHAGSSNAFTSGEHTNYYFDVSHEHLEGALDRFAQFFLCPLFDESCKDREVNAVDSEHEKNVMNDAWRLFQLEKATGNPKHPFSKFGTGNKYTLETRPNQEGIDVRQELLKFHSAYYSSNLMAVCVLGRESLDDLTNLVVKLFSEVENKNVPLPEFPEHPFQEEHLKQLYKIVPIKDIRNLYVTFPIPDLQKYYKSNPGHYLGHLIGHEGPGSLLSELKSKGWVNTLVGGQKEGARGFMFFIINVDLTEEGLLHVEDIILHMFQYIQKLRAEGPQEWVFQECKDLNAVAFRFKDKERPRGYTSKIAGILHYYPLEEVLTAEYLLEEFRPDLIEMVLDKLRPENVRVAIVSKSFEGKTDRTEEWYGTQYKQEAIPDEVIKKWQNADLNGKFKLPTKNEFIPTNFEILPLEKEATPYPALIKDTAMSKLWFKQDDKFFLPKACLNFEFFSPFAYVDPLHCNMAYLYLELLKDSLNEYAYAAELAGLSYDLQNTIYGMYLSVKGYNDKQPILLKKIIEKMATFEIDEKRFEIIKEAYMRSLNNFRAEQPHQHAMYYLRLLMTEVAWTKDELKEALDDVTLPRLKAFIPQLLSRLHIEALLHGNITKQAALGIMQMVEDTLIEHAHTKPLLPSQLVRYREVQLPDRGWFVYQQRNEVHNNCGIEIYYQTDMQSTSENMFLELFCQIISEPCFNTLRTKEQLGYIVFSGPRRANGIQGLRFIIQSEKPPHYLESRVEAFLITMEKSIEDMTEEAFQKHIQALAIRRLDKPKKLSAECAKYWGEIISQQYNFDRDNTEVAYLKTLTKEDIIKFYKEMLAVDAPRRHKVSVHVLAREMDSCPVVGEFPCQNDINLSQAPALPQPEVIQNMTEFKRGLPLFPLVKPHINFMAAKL
IDE inh: inhibitors of human insulin-degrading enzyme in cells | HEK cells, FAbetaB cleavage, fluorescence polarization | hit rate 0.41% among 320,000 | AID 434962 | inhibition, % at 5.59 µM | P14735;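 active = percent inhibition above the average of all tested compounds plus 3 SD, set per screening campaign, cut at about 16% in these data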;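 note: IDE supplied by intact live HEK cells; FP after avidin binding of uncleaved biotin substrate so inhibition keeps polarization high; 0% = DMSO wells and 100% = 60 µM reference IDE inhibitor Ii1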
RTF Ca sens inh: cardiac RTF calcium desensitization. P19429+P45379. IANBD-labeled cardiac RTF, Ca2+ fluorescence. inhibition, % at 7.15 µM. hit rate 0.12% among 340,000;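 active = inhibition above the mean inhibition of all tested compounds plus 3 SD, cut at about 17% in these data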;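 note: assay run at fixed EC70 calcium of 1.6 mM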
CRFR2-BP ag: CRF-BP/CRF-R2 complex agonism. hit rate 0.46% among 350,000. HEK293 CRF-R2/CRF-BP, calcium dye fluorescence (FLIPR); percent of saturating CRF peptide response. activation, % at 13.2 µM;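 active = activation of at least 50%, plus an integration ratio under a set limit after plate pattern correction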;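 note: plate controls were neutral control wells without compound for no effect and CRF at EC100 for full effect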
cardiac RTF act: cardiac RTF calcium sensitization | activation, % at 7.2 µM | IANBD-labeled TnC RTF fluorescence at EC20 calcium; 0% EC20 calcium, 100% full calcium | AID 493008 | hit rate 0.24% among 340,000 | P19429+P45379;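 active = activation above the mean over all tested compounds plus 3 SD, cut at about 30% in these data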;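 note: rise in fluorescence read as greater calcium sensitivity of cardiac thin filaments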
Numbers without * were called inactive; i = inactive; . = no result shown.

SMILES | TPT1 inh | IDE cell activ | IDE inh | RTF Ca sens inh | CRFR2-BP ag | cardiac RTF act
Cc1ccc(CNc2ccc3c(c2)OCO3)cc1 | 9.4 | -4.0 | 1.9 | -61.1 | 11.9 | 38.9*
Cc1cc(N2C(=O)C(O)=C(C(=O)c3ccc(C)o3)C2c2cccs2)no1 (stereo not given) | -0.5 | 1.5 | 3.7 | -6.5 | 0.0 | -3.2
COc1ccccc1C(O)(c1ccccc1)c1ccccc1OC | . | 5.2 | . | 2.3 | -2.4 | -1.8
Cc1ccc(C(=O)CSc2nc(-c3ccccc3)ccc2C#N)cc1 | 23.8 | -1.6 | 2.7 | -21.9 | 39.6 | 1.3
N#Cc1ccc(C(=O)Nc2nnc(-c3cccs3)o2)cc1 | 0.3 | -0.8 | 0.0 | -4.4 | 0.6 | 0.1
Cc1ccc(OCC(=O)NNC(=S)NC(=O)c2ccc(Br)o2)c(C)c1 | . | 2.4 | . | -0.1 | 51.2* | 0.5
O=C(N/N=C\c1c(O)ccc2ccccc12)c1ccc(O)cc1 | 9.4 | -0.4 | 2.1 | 4.4 | 3.5 | 3.3
O=c1cc(-c2ccccc2Cl)oc2ccc([N+](=O)[O-])c(O)c12 | -3.6 | 2.6 | -2.1 | -3.8 | -2.5 | -4.7
NC(=Nc1ccccc1)Nc1ccccc1 | 0.5 | -0.8 | -2.3 | -0.3 | 146.9* | -5.4
COc1ccc2c3c(cccc13)C(=O)CC2 | . | 42.5* | . | i | 139.3* | 714.9*
CN(C)c1ccc(/C=C(/C#N)C(=O)Nc2nc3c(s2)CCN(Cc2ccccc2)C3)cc1 | . | -43.5 | . | -60.8 | 157.7* | 51.2*
O=c1c(Br)ccc(Br)cc1Br | . | -12.7 | . | -4.9 | -1.3 | -0.9
CCN1CC=C2C(C#N)=C(N)C(C#N)(C#N)C(CCc3ccccc3)C2C1 (stereo not given) | -17.2 | 3.7 | 4.6 | -41.2 | 56.5* | 34.7*
O=C(Nc1ccc(C(F)(F)F)cc1)c1csc(-c2ccncc2)n1 | 1.0 | -2.2 | -1.6 | 4.7 | 4.7 | -2.1
CCCCNC(=O)NNC(=O)c1cc(C)on1 | 0.8 | 1.0 | 4.1 | -5.0 | 0.7 | -1.3
CCOC(=O)C1=C(c2ccccc2)NC(N)=NC1c1ccc(OCc2ccc(Cl)cc2)c(OC)c1 (stereo not given) | 2.1 | 19.1* | 2.3 | -11.7 | -0.4 | 0.2
Cc1csc(NC(=O)Cc2ccccc2[N+](=O)[O-])n1 | -3.7 | 0.5 | 3.5 | 3.8 | 208.1* | 7.2
Cc1c(C#N)c(O)[nH]c(=O)c1N=Nc1ccc(Cl)c(C(=O)O)c1 | 7.5 | -0.4 | 0.8 | -9.2 | 2.4 | 8.2
COc1ccc2c3c([nH]c2c1)C1CC2C(CC(O)C(OC)C2C(=O)O)CN1CC3 (stereo not given) | 8.8 | 7.6 | 3.2 | -10.6 | 3.8 | 14.5
CC[C@]12c3[nH]c4cc(-c5ccco5)ccc4c3CCN1C(=O)[C@@H](CC(=O)NC(C)(C)C)C[C@@H]2C(=O)N1CCN(C(=O)c2ccco2)CC1 | . | 2.4 | . | -8.8 | -0.3 | -0.8
O=c1[nH]c(-c2ccccc2)ncc1OCc1ccccc1 | . | 1.6 | . | -1.4 | -1.1 | 0.7
CCOC(=O)[C@@H]1[C@H]2COc3ccc(Br)cc3[C@H]2N2C(=O)N(c3ccc(C(F)(F)F)cc3)C(=O)[C@]12C | . | 3.6 | -1.4 | 0.6 | 3.4 | -2.5
CCOc1ccc(/C=C2\CCCc3c2nc2ccccc2c3C(=O)O)cc1OC | -61.6 | 47.6* | -35.8 | i | . | 767.5*
Cc1ccc(CNC(=O)c2cccc3c2C(=O)c2ccc(N4CCCCC4)cc2S3(=O)=O)cc1 | . | -5.1 | 10.0 | -84.3 | 57.2* | 65.3*
CCOC(=O)Cc1csc(NC(=O)CSc2nnc(-c3ccncc3)o2)n1 | -3.3 | . | 0.1 | . | 121.4* | .
SMILES | TPT1 inh | IDE cell activ | IDE inh | RTF Ca sens inh | CRFR2-BP ag | cardiac RTF act
COc1ccccc1CNC(=O)CS(=O)(=O)c1ccccc1 | -2.3 | 1.0 | 1.1 | -5.6 | 1.1 | 1.3
CC1=C(C(=O)N2CCOCC2)CC(CC(=O)NC2CCCC2)C(=O)N1Cc1ccc(F)cc1 (stereo not given) | . | . | . | . | -1.0 | .
CC(C)=CCC/C(C)=C/CNC(=O)C[C@H]1C[C@H](C(=O)N2CCOCC2)[C@@]2(CCC3CCCC3)c3[nH]c4cc(CCC(=O)N(C)C)ccc4c3CCN2C1=O | . | 3.0 | . | -5.0 | -5.3 | 0.9
c1ccc2[nH]c3cc4ncnc4cc3nc2c1 | -99.0 | 2.5 | -4.6 | -48.5 | 27.6 | 57.9*
NS(=O)(=O)c1ccc(NC(=O)COC(=O)CN2C(=O)C3CC=CCC3C2=O)cc1 (stereo not given) | . | -3.5 | 5.1 | -4.1 | 0.5 | 0.5
O=C(NNC(=S)Nc1ccc(Cl)cc1)c1ccccc1OC(F)F | -1.4 | -5.0 | 9.5 | 2.9 | 51.1* | 9.4
Cc1cc(S(=O)(=O)NCc2ccccc2)ccc1OCC(=O)NCC1CCCO1 (stereo not given) | -1.5 | 2.1 | 0.1 | 2.2 | 241.3* | -1.9
Cc1ccccc1OCCC(=O)Nc1ccc(N2CCOCC2)cc1N1CCOCC1 | -1.0 | 1.1 | 0.5 | -3.8 | -1.7 | 0.6
Cc1cccc(N2CCN(C(=S)Nc3ccc4nc(N5CCN(C)CC5)cc(C)c4c3)CC2C)c1 (stereo not given) | 0.7 | 30.1* | -10.5 | 8.7 | 0.5 | -1.4
CCOC(=O)CSc1nc(N2CCOCC2)c2c(c1C#N)CC(C)(C)OC2 | -0.3 | -0.1 | -1.4 | -8.8 | 0.0 | 3.0
O=C(NCCCO)/C(=C/c1ccc(-c2cccc([N+](=O)[O-])c2)o1)NC(=O)c1ccccc1 | -2.1 | 1.2 | 6.3 | -6.3 | 1.8 | -2.2
O=C(NNC(=S)NC(=O)c1cccc([N+](=O)[O-])c1)c1ccc(Br)cc1 | 0.6 | 2.5 | 1.1 | 1.6 | 122.0* | -3.9
COc1cc2c(cc1OC)-c1cc3ccc4c(c3c[n+]1CC2)OCO4 | -67.6 | 2.1 | 8.6 | -77.0 | 13.3 | 53.6*
Cc1ccc(OCC(=O)NNC(=S)NC(=O)c2cccs2)c(C)c1 | . | -0.3 | . | -2.4 | 50.5* | 2.5
CC(C)Cc1ccc(C(C)C(=O)Nc2cccnc2)cc1 (stereo not given) | -3.4 | -1.6 | 10.3 | -0.9 | 62.3* | -6.5
COC(=O)/C=c1/s/c(=C(/C#N)C(=O)N2CCCCC2)n(-c2ccccc2)c1=O | -1.8 | -4.4 | -2.0 | -6.3 | -0.6 | 9.5
Cc1[nH]c2ccccc2c1/C=C/c1cc[n+](C)cc1 | . | -23.3 | . | -133.8 | 81.3* | 94.8*
CC(C#N)(CCc1ccccn1)CCc1ccccn1 | . | 2.8 | . | 0.1 | -0.4 | -2.4
Cc1cccc(NC(=O)c2cnccn2)c1 | 1.8 | 5.4 | -0.4 | -3.4 | -1.4 | 0.9
CN1CC=C2C(C#N)=C(N)C(C#N)(C#N)[C@H](c3ccoc3)[C@H]2C1 | -47.3 | 4.8 | -0.1 | -56.4 | 23.8 | 50.5*
COC(=O)C1=NN(C(=O)c2ccc(C)cc2)C(O)(c2ccc(Cl)cc2)C1 (stereo not given) | 4.2 | . | 3.8 | . | 86.3* | .
O=C(NN=Cc1c(O)ccc2ccccc12)c1ccncc1 | . | -68.5 | . | -49.4 | 148.7* | 31.3*

High-throughput results: PubChem, several laboratories
